Measurements: PubChem BioAssay
Active and inactive are the calls of the source.

Key:
[1] = test system: PRMT1 (protein arginine N-methyltransferase 1); assay: PRMT1 binders on small-molecule microarrays, primary screen, biochemical, small-molecule microarray, 635 nm fluorescence (AID 1088); conditions: small-molecule microarray binding, higher = more signal;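 note: binding of Prmt1 protein to compounds spotted on small-molecule microarray slides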
[2] = yeast growth modulation, basal conditions, primary screen, YJM789 clinical isolate, OD600, 24 h (AID 1089);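 note: growth of clinical yeast isolate S. cerevisiae YJM 789 seeded 1000 cells per well; test concentration not given here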; conditions: S. cerevisiae YJM789 growth, higher = more signal, called active from +8 up or from −8 down
[3] = fission yeast growth modulation, primary screen, strain 972, OD600, 24 h, no modulator (AID 1090);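 note: basal condition with compound alone and no growth modifier present; test concentration not given here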; conditions: S. pombe 972 growth, higher = more signal, called active from +8 up or from −8 down
[4] = S. cerevisiae growth modulation with rapamycin, primary screen, strain BY4716, OD600, 96 h (AID 1091); conditions: higher = more signal, called active from +8 up or from −8 down; note: test concentration not given here
[5] = molecular target: Torsin-1A-interacting protein 2 (Homo sapiens) (UniProt Q8NFQ8); assay: LULL1 binders on small-molecule microarray, primary screen, cell lysate, human LULL1 lysate, 635/667 nm fluorescence (AID 1092); conditions: hLULL1 lysate binding, 635 nm fluorescence, higher = more signal;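 note: probe is lysate of COS7 cells overexpressing human LULL1; score merges per-feature 667 nm fluorescence with signal-to-noise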
[6] = E. coli growth modulation, two-sided OD650, primary screen, E. coli filamentation project, strain DRC41, 24 h (AID 1093); conditions: OD650, 24 h, higher = more signal, called active from +8 up or from −8 down;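 note: MC1000 strain lacking acrAB efflux and sulA so SOS filamentation is blocked; test concentration not given here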
[7] = small-molecule microarray binders of probe aLefty2, primary screen, biochemical, biotinylated probe, 635/667 nm fluorescence (AID 1094); conditions: higher = more signal;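 note: score merges spot fluorescence near 667 nm with spot signal-to-noise ratio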
[8] = test system: Noggin (protein binding on small-molecule microarray); assay: Noggin binders on small-molecule microarray, primary screen, biochemical, 635/667 nm fluorescence (AID 1095); conditions: 635 nm fluorescence, higher = more signal;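 note: score merges 667 nm feature fluorescence with signal to noise over triplicate slides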
[9] = molecular target: Neurogenic locus notch homolog protein 3 (Homo sapiens) (UniProt Q9UM47); assay: NOTCH3 binders on small-molecule microarray, primary screen, biochemical, 635/667 nm fluorescence (AID 1096); conditions: NOTCH3 binding, 635 nm fluorescence, higher = more signal
[10] = small-molecule microarray binders of probe aEGFR, primary screen, biochemical, biotinylated probe, 635/667 nm fluorescence (AID 1097); conditions: higher = more signal;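 note: probe is a biotinylated anti-EGFR antibody binding compounds printed on slides; score combines fluorescence near 667 nm and signal to noise of each spot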
[11] = test system: Plasmodium falciparum Sir2 (PF13_0152, Sir2A); assay: pfSir2 binders on small-molecule microarrays, primary screen, biochemical, small-molecule microarray, 635 nm fluorescence (AID 1098); conditions: small-molecule microarray binding, fluorescence 635 nm; higher = more signal;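 note: score merges spot fluorescence intensity with its signal-to-noise ratio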
[12] = small-molecule microarray binders of probe aDKK1, primary screen, biochemical, biotinylated probe, 635/667 nm fluorescence (AID 1099); conditions: higher = more signal;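 note: score merges 667nm spot fluorescence with signal to noise across triplicate slides; reference of the scale not given here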
[13] = small-molecule microarray binders of probe aCHRDL2, primary screen, biochemical, biotinylated probe, 635/667 nm fluorescence (AID 1100); conditions: higher = more signal
[14] = splicing luciferase reporter signal modulators, primary screen, spliceosome inhibition project, cell-based, HEK293, splice +/- reporter (AID 1101); conditions: luminescence, 24 h, higher = more signal, called active from +8 up or from −8 down;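 note: HEK293 cells carrying a splicing-competent luciferase reporter gene; test concentration not given here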
[15] = molecular target: Fibroblast growth factor 10 (Homo sapiens) (UniProt O15520); assay: FGF10 binders on small-molecule microarrays, primary screen, biochemical, small-molecule microarray, 635 nm fluorescence (AID 1102); conditions: FGF10 binding, fluorescence 635 nm, higher = more signal
[16] = test system: glycogen synthase kinase-3 (GSK3A per assay name; protocol says GSK3B); assay: GSK3 binders on small-molecule microarrays, primary screen, biochemical, small-molecule microarray, 635 nm fluorescence, GSK3A (AID 1103); conditions: small-molecule microarray binding, fluorescence 635 nm; higher = more signal; note: the record names both GSK3A and GSK3B
[17] = molecular target: Epidermal growth factor receptor (Homo sapiens) (UniProt P00533); assay: EGFR binders on small-molecule microarrays, primary screen, biochemical, small-molecule microarray, 635 nm fluorescence (AID 1104); conditions: EGFR binding, higher = more signal;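 note: score merges 667 nm emission intensity with spot signal to noise over triplicate slides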
[18] = molecular target: Follistatin-related protein 3 (Homo sapiens) (UniProt O95633); assay: FSTL3 binders on small-molecule microarrays, primary screen, biochemical, small-molecule microarray, 635 nm fluorescence (AID 1105); conditions: FSTL3 binding, higher = more signal;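 note: score merges emission near 667 nm and signal to noise per printed spot across three slides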
[19] = molecular target: Dickkopf-related protein 1 (Homo sapiens) (UniProt O94907); assay: DKK1 binders on small-molecule microarrays, primary screen, biochemical, small-molecule microarray, 635 nm fluorescence scan (AID 1106); conditions: DKK1 binding, higher = more signal;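 note: score merges emission near 667 nm with signal to noise over three replicate slides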
[20] = test system: Inhibin beta A chain (activin A); assay: INHBA (activin A) binders on microarrays, primary screen, biochemical, small-molecule microarray, 635 nm fluorescence scan (AID 1107); conditions: small-molecule microarray binding, higher = more signal;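 note: mouse activin A protein probed at 4.33 µg/mL on printed slides; score merges bound-protein fluorescence near 667 nm with spot signal-to-noise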

Dickkopf-related protein 1 (Homo sapiens), sequence (O94907 whole entry, looked up): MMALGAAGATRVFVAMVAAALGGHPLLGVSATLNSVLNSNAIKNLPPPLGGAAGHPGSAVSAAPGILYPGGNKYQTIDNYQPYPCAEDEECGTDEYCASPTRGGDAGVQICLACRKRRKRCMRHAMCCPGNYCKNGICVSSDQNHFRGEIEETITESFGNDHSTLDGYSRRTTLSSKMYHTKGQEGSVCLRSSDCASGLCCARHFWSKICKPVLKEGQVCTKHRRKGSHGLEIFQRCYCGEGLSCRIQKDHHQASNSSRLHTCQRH
Neurogenic locus notch homolog protein 3 (Homo sapiens), sequence (Q9UM47 whole entry, looked up): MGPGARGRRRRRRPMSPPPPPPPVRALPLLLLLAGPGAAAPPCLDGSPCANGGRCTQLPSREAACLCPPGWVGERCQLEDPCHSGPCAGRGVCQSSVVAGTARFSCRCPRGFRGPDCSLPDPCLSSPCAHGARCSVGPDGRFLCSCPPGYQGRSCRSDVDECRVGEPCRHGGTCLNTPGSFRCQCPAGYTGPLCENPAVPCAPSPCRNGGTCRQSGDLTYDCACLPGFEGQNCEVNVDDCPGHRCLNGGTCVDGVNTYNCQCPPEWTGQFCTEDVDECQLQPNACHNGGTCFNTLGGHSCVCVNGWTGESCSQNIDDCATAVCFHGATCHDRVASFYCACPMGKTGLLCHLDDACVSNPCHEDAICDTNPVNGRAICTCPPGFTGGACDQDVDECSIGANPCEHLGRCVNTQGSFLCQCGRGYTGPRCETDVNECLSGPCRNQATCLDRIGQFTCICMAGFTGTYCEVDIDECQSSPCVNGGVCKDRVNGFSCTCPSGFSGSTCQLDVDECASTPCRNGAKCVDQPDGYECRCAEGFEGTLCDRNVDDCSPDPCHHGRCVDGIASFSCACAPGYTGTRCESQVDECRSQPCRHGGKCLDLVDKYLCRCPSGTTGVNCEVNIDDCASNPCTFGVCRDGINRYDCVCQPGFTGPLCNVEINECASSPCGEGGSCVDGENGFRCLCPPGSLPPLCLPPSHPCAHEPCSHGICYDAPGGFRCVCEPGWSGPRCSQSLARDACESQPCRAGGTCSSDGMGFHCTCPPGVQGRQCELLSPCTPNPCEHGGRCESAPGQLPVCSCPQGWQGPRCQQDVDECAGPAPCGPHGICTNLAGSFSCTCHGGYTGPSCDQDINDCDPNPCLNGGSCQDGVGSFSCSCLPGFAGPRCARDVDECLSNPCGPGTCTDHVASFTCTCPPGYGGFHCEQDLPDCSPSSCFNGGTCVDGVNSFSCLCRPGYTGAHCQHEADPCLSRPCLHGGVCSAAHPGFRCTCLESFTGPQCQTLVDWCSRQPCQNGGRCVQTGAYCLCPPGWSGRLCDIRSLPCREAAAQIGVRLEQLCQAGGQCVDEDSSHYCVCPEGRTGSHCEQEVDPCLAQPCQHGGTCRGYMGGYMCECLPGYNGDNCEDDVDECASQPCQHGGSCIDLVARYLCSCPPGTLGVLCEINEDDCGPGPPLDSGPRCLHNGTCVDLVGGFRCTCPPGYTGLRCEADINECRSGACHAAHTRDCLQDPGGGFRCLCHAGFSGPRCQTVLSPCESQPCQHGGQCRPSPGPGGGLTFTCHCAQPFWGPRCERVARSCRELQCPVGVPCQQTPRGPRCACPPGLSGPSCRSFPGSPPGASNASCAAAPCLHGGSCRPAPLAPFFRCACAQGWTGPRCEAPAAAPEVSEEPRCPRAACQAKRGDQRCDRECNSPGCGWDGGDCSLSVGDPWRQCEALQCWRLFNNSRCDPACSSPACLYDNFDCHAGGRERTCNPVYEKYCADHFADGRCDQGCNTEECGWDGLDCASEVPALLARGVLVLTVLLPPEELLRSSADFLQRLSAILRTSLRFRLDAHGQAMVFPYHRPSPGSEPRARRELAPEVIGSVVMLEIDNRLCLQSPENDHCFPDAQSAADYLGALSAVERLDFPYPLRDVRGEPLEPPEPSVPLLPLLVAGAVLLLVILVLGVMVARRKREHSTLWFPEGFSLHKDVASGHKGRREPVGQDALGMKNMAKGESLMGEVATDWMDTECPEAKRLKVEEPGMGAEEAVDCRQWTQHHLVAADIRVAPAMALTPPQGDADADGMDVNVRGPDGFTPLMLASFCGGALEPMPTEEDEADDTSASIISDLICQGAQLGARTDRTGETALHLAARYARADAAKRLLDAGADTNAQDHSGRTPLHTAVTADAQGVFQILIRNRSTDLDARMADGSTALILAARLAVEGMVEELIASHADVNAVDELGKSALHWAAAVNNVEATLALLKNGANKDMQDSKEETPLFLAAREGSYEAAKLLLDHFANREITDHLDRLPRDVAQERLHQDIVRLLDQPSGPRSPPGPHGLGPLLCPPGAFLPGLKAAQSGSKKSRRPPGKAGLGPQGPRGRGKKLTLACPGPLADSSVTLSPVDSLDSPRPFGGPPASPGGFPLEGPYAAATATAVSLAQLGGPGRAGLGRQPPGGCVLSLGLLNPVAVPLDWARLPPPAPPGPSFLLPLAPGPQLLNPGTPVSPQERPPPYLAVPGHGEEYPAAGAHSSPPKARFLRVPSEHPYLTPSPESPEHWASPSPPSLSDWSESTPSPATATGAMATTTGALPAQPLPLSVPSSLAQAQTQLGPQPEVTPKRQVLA
Follistatin-related protein 3 (Homo sapiens), sequence (O95633 whole entry, looked up): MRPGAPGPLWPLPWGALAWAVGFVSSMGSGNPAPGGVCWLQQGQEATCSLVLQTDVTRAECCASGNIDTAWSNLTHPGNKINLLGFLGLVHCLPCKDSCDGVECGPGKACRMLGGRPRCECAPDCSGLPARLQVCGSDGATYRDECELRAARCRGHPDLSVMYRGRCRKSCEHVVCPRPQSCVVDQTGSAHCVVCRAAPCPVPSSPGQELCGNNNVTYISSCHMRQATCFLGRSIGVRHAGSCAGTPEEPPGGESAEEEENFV
Fibroblast growth factor 10 (Homo sapiens), sequence (O15520 whole entry, looked up): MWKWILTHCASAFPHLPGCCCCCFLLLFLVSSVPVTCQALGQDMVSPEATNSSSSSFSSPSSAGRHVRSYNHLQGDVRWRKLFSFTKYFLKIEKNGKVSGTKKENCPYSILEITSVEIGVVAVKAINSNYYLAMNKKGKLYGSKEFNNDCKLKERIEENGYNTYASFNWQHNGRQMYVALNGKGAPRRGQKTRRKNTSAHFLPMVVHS
Torsin-1A-interacting protein 2 (Homo sapiens), sequence (Q8NFQ8 whole entry, looked up): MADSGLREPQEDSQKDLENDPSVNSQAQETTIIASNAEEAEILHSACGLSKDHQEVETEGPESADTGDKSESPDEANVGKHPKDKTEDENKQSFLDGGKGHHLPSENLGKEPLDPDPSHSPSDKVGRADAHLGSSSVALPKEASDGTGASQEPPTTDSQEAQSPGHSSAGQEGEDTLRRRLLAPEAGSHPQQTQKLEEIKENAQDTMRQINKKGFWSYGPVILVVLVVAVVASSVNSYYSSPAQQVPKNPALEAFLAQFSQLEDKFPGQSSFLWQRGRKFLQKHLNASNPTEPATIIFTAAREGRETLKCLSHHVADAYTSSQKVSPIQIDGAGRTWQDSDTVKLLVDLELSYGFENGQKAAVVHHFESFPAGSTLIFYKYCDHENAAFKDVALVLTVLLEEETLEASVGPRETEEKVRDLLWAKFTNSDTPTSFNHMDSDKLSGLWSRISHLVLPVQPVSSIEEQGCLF
Epidermal growth factor receptor (Homo sapiens), sequence (P00533 whole entry, looked up): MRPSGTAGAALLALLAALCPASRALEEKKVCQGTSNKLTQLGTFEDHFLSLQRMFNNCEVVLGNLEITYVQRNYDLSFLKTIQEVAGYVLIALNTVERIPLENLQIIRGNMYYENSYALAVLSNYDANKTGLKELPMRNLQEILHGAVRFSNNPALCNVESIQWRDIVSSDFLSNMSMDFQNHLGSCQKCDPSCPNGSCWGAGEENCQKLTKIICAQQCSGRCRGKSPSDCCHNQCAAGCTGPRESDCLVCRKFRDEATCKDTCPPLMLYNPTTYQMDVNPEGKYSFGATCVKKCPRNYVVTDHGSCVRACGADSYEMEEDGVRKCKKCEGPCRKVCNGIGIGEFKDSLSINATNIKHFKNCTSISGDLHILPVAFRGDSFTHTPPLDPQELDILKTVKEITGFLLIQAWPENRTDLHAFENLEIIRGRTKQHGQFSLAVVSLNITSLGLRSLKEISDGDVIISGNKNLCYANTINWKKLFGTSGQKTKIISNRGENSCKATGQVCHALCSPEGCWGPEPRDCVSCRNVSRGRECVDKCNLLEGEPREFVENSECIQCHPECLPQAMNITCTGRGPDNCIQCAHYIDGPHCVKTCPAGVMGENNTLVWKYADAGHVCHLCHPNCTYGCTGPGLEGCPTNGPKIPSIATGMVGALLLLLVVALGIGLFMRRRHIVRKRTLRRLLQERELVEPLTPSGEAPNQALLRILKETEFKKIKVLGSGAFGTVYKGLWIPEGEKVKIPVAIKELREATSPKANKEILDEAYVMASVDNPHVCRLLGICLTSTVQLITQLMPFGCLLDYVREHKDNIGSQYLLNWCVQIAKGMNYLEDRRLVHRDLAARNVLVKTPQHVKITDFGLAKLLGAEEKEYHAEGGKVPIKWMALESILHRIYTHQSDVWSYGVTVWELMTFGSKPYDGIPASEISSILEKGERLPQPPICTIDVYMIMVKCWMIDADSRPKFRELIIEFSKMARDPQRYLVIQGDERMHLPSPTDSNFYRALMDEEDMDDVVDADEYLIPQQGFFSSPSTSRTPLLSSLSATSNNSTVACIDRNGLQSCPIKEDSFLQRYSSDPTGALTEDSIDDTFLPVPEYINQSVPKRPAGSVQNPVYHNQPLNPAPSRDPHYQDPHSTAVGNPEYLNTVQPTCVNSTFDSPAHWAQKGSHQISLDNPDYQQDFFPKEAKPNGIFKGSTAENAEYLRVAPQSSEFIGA

COC(=O)[C@@H]1N=C(c2ccc(OCCCO)cc2)O[C@@H]1c1ccccc1CN=[N+]=[N-]
composite z-score [1]: 1.01
z-score [2]: 0.23 (inactive)
z-score [3]: -0.956 (inactive)
z-score [4]: -1.14 (inactive)
composite z-score [5]: 1.74
z-score [6]: 1.05 (inactive)
composite z-score [7]: 0.109
composite z-score [8]: -0.0395
composite z-score [9]: 0.327
composite z-score [10]: -0.0802
composite z-score [11]: -0.418
composite z-score [12]: 0.502
composite z-score [13]: 1.2
z-score [14]: 0.0193 (inactive)
composite z-score [15]: -0.648
composite z-score [16]: -1.01
composite z-score [17]: -0.428
composite z-score [18]: -0.547
composite z-score [19]: -1.36
composite z-score [20]: 0.778

CC(C)C[C@H]1NC(=O)[C@@]23C(=O)N[C@@H](Cc4ccccc4)C2[C@H](C)[C@@]2(C)O[C@H]2C3/C=C/C/C=C\CNC(=O)[C@@H]2CCCN2C1=O (stereo not given in full)
composite z-score [1]: 1.52
z-score [2]: -0.397 (inactive)
z-score [3]: -1.08 (inactive)
z-score [4]: -0.579 (inactive)
composite z-score [5]: 1.58
z-score [6]: -1.14 (inactive)
composite z-score [7]: -0.147
composite z-score [8]: 0.588
composite z-score [9]: 0.696
composite z-score [10]: -0.008
composite z-score [11]: 0.903
composite z-score [12]: -0.244
composite z-score [13]: -0.575
z-score [14]: 0.091 (inactive)
composite z-score [15]: 0.815
composite z-score [16]: 0.47
composite z-score [17]: 0.139
composite z-score [18]: 0.572
composite z-score [19]: 0.668
composite z-score [20]: 0.918

CC(C)C[C@@H]1NC(=O)C([C@@H](C)OCc2ccccc2)NC(=O)[C@@]23C(=O)N[C@@H](Cc4ccccc4)C2[C@H](C)[C@@]2(C)O[C@H]2C3/C=C/CC/C=C/CNC1=O (stereo not given in full)
composite z-score [1]: 1.55
z-score [2]: -0.404 (inactive)
z-score [3]: -1.07 (inactive)
z-score [4]: -1.28 (inactive)
composite z-score [5]: 1.82
z-score [6]: 0.957 (inactive)
composite z-score [7]: -0.129
composite z-score [8]: 1.18
composite z-score [9]: 0.767
composite z-score [10]: -0.0512
composite z-score [11]: 1.38
composite z-score [12]: -0.309
composite z-score [13]: -0.475
z-score [14]: -1.62 (inactive)
composite z-score [15]: 0.699
composite z-score [16]: 0.517
composite z-score [17]: 0.432
composite z-score [18]: 0.721
composite z-score [19]: 0.445
composite z-score [20]: 1.13

CCN(CC)c1ccc(N2CC=CC34O[C@@H]5C=CCOC(=O)[C@@H]5[C@H]3C(=O)N(CCO)[C@@H]4C2=O)cc1 (stereo not given in full)
composite z-score [1]: -0.503
z-score [2]: 0.907 (inactive)
z-score [3]: -1.02 (inactive)
z-score [4]: -0.108 (inactive)
composite z-score [5]: 0.174
z-score [6]: 1.47 (inactive)
composite z-score [7]: -0.0041
composite z-score [8]: -1.35
composite z-score [9]: -0.373
composite z-score [10]: -0.334
composite z-score [11]: 1.47
composite z-score [12]: -0.0117
composite z-score [13]: 0.54
z-score [14]: 0.0206 (inactive)
composite z-score [15]: -0.938
composite z-score [16]: -0.562
composite z-score [17]: -1.66
composite z-score [18]: -0.952
composite z-score [19]: -1.51
composite z-score [20]: -0.292

C=C(COC)/C(=C/C[C@H](OC(=O)c1ccncc1)c1ccc(OCCO)cc1)c1cc(C(=O)OC)ccc1OC
composite z-score [1]: 1.41
z-score [2]: -0.823 (inactive)
z-score [3]: -1.2 (inactive)
z-score [4]: -0.649 (inactive)
composite z-score [5]: 2.28
z-score [6]: 1.59 (inactive)
composite z-score [7]: -0.0337
composite z-score [8]: 1.01
composite z-score [9]: 1.1
composite z-score [10]: -0.0828
composite z-score [11]: 0.674
composite z-score [12]: 0.17
composite z-score [13]: 0.118
z-score [14]: -0.767 (inactive)
composite z-score [15]: 1.47
composite z-score [16]: 0.32
composite z-score [17]: -0.0503
composite z-score [18]: 0.967
composite z-score [19]: 0.8
composite z-score [20]: 1.04

C[C@H]1C2[C@H](Cc3ccccc3)NC(=O)[C@]23C(=O)NCC(=O)N2CCC[C@H]2C(=O)NC/C=C\C/C=C/C3[C@@H]2O[C@]12C (stereo not given in full)
composite z-score [1]: -0.115
z-score [2]: -0.479 (inactive)
z-score [3]: -0.186 (inactive)
z-score [4]: -0.406 (inactive)
composite z-score [5]: -0.691
z-score [6]: 0.924 (inactive)
composite z-score [7]: -0.161
composite z-score [8]: -0.102
composite z-score [9]: 0.105
composite z-score [10]: -0.0531
composite z-score [11]: 1
composite z-score [12]: -0.22
composite z-score [13]: -0.6
z-score [14]: 0.0829 (inactive)
composite z-score [15]: 0.269
composite z-score [16]: -0.0567
composite z-score [17]: 0.136
composite z-score [18]: 0.201
composite z-score [19]: 0.376
composite z-score [20]: 1.43

C=C(/C(=C/C[C@@H](OC(C)=O)c1ccccc1OCCO)c1cc(C(=O)OC)ccc1OC)C(C)C
composite z-score [1]: 0.551
z-score [2]: 0.343 (inactive)
z-score [3]: -0.377 (inactive)
z-score [4]: -0.729 (inactive)
composite z-score [5]: 0.231
z-score [6]: 0.505 (inactive)
composite z-score [7]: -0.119
composite z-score [8]: 0.235
composite z-score [9]: -0.163
composite z-score [10]: 0.198
composite z-score [11]: 1.08
composite z-score [12]: -0.114
composite z-score [13]: -0.242
z-score [14]: 0.314 (inactive)
composite z-score [15]: 0.419
composite z-score [16]: 0.115
composite z-score [17]: -0.209
composite z-score [18]: -0.0844
composite z-score [19]: 0.0006
composite z-score [20]: 0.772

C=CCC(OC(C)=O)[C@@H]1[C@@H](N(Cc2cccc3ccccc23)C(=O)c2ccc(-c3ccccc3)cc2)c2cc(OCCCO)ccc2N1C(=O)c1ccc2ccccc2n1 (stereo not given in full)
composite z-score [1]: 0.929
z-score [2]: -0.637 (inactive)
z-score [3]: 0.651 (inactive)
z-score [4]: -0.0728 (inactive)
composite z-score [5]: 1.01
z-score [6]: -0.747 (inactive)
composite z-score [7]: 0.157
composite z-score [8]: 0.37
composite z-score [9]: 0.296
composite z-score [10]: -0.0271
composite z-score [11]: 0.0273
composite z-score [12]: 0.052
composite z-score [13]: 0.265
z-score [14]: -0.395 (inactive)
composite z-score [15]: 0.186
composite z-score [16]: 0.159
composite z-score [17]: -0.0618
composite z-score [18]: 0.389
composite z-score [19]: 0.19
composite z-score [20]: 1.31

[N-]=[N+]=NCc1ccccc1C[C@]1(C(=O)N2CCOCC2)N=C(c2ccc(OCCCO)cc2)O[C@H]1c1ccccc1CN=[N+]=[N-]
composite z-score [1]: 1.56
z-score [2]: 1.66 (inactive)
z-score [3]: 0.284 (inactive)
z-score [4]: 16.6 (active)
composite z-score [5]: 3.61
z-score [6]: 0.27 (inactive)
composite z-score [7]: 0.747
composite z-score [8]: 0.809
composite z-score [9]: 0.616
composite z-score [10]: 0.732
composite z-score [11]: 1.33
composite z-score [12]: 1.42
composite z-score [13]: 1.39
z-score [14]: -1.2 (inactive)
composite z-score [15]: 1.39
composite z-score [16]: 0.935
composite z-score [17]: -0.134
composite z-score [18]: 0.217
composite z-score [19]: -0.275
composite z-score [20]: 1.43

CN(C)C(=O)[C@@]1(CCS(=O)(=O)c2ccccc2)N=C(c2ccc(OCCCO)cc2)O[C@H]1c1ccccc1N=[N+]=[N-]
composite z-score [1]: 1.55
z-score [2]: -1.01 (inactive)
z-score [3]: -0.173 (inactive)
z-score [4]: 0.914 (inactive)
composite z-score [5]: 3.1
z-score [6]: 0.635 (inactive)
composite z-score [7]: 0.0554
composite z-score [8]: 0.987
composite z-score [9]: 1.11
composite z-score [10]: -0.0168
composite z-score [11]: 1.44
composite z-score [12]: 0.466
composite z-score [13]: 0.817
z-score [14]: -0.445 (inactive)
composite z-score [15]: 1.36
composite z-score [16]: 1.29
composite z-score [17]: 0.193
composite z-score [18]: 1.03
composite z-score [19]: -0.0735
composite z-score [20]: 0.786
